This is a sample that favours compounds with a hit; in the whole collection about 1.9% have one here.
RXFP1 antagonist – blocks the human relaxin receptor RXFP1. Q9HBX9. HEK293-RXFP1, relaxin-stimulated cAMP HTRF, 30 min; active compounds read low. activity change, negative = inhibition, % at 57.5 µM. 350,000 compounds, 0.59% hits. AID 1259400;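 active means activity change of -60% or lower, but not beyond a set lower limit; inconclusive means change between -60% and -40%, or beyond the set limit; inactive means change above -40%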
BRCA1 expr up – activators of BRCA1 expression. MCF7-BRCA1-FFLuc reporter, luminescence, 48 h; response scale: scaled: vehicle 0%, 10 µM genistein 100%. Potency, µM (top dose mostly 46.1 µM), actives largely listed as activators. 380,000 compounds, 1.1% hits. AID 624202; further: nearly all actives have a fitted effect of over 80% in size
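Quantitative HTS in MCF7 cells stably reporting BRCA1 expression via firefly luciferase. Compound treatment lasts 48 h at 37 °C in phenol-red free MEM. Activation is expressed relative to genistein at 10 microM and DMSO.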
Giardia killer – Giardia lamblia killing | activity change, % at 7.66 µM, hits read low | AID 540267 | Giardia lamblia trophozoite viability | 340,000 compounds, 0.15% hits; in the data active means activity change below about -80%; inconclusive means between about -30% and that limit;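 further: parasites exposed to compound for two days anaerobically before the ATP read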
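Giardia lamblia trophozoites (100 cells/well) were incubated with compounds for 48 h at 37 deg C under anaerobic conditions. Viability was read as ATP content by one-step luminescence after 15-30 min at room temperature.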
IL-2 act – IL-2 activation. IL-2 activation reporter assay, cell-based qHTS; stimulated with anti-CD3/CD4/CD28 beads; in transgenic mouse T cells. activation, % (series mostly up to about 46 µM). 360,000 compounds, 0.065% hits; in the data active means activation above about 50%; inconclusive means mostly about 30% to 49%
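Unstimulated transgenic mouse T cells; 60-min compound exposure; bead-based TCR/CD4/CD28 stimulation; 18 h culture, 37 degrees C; dual fluorescence (EGFP, DsRed) plate cytometry.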
RXFP1 ag – activates the human relaxin receptor RXFP1 | Q9HBX9 | HEK293T-RXFP1 cAMP TR-FRET, 30 min; response scale: percent of porcine relaxin response, buffer zero | Potency, µM (highest dose often 57.5 µM), usual class: activators | 370,000 compounds, 0.3% hits | AID 2676; further: nearly all actives have a fitted effect of over 60% in size
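cAMP rise read by TR-FRET after 30 min, 37C compound exposure (up to 58 uM) in RXFP1-transfected HEK293 cells with Ro 20174 present. EC50 from Hill-equation fits, with 29 nM porcine relaxin as 100% and buffer as basal.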
NPSR antag – antagonists of human neuropeptide S receptor cAMP signaling; Potency, µM (titrated, usually from 38.3 µM), actives largely listed as inhibitors; CHO-NPSR cells, cAMP TR-FRET, antagonist mode; 220,000 compounds, 1% hits; further: nearly all actives have a fitted effect of over 50% in size
Target sequence (Q6W5P4 whole entry, looked up): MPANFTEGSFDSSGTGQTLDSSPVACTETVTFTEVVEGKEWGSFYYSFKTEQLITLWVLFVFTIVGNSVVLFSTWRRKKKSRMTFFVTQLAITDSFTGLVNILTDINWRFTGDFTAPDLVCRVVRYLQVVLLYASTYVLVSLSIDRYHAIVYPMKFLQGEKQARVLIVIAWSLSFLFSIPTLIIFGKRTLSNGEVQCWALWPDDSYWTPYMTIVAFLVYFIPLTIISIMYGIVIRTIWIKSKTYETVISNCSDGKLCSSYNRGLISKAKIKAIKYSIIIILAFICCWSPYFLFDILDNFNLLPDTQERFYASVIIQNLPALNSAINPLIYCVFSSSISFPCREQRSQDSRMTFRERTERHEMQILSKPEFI
Numbers stand for hits; – = inactive; ? = inconclusive; · = no result shown; ! = not active in a repeat. Unless noted, the call rests on the fitted dose curve; in most records, active means well fitted curve in the direction sought with a large enough effect; inconclusive means small, poorly fitted or top-dose-only effect, or another doubt; inactive means no such curve, though single readings can be large; an effect the other way counts as inactive or inconclusive.

SMILES | RXFP1 antagonist | BRCA1 expr up | Giardia killer | IL-2 act | RXFP1 ag | NPSR antag
CCOC(=O)c1c(C)[nH]c(CCC(=O)Nc2c(C)cccc2CC)c1C | – | · | · | · | – | ·
O=C(CN1C(=O)C2CCCCC2C1=O)Nc1nc(-c2ccc(F)cc2)cs1 (configuration not stated) | ? | – | – | – | – | ·
N#Cc1ccccc1Oc1ccc(S(=O)(=O)N2CCCCC2)cn1 | – | 10µM | – | – | – | ·
Cc1nc(NC(=O)c2ccccc2O)sc1C | – | – | – | – | ? | ·
Cc1cccnc1Nc1nc(-c2ccccn2)cs1 | – | – | – | – | – | 0.794µM
Cc1ccc(Cl)cc1N1CCN(C(=O)c2cccn2-c2nnc(N3CCCC3)s2)CC1 | -82.7 | · | · | · | – | ·
Cc1ccc(NC(=O)Cn2nnc3ccccc32)cc1 | – | 8.9µM | – | – | – | –
O=C(COc1ccc(/C=N/NC(=O)c2cc3ccccc3o2)cc1Cl)Nc1ccccc1 | – | – | ? | – | – | 3.98µM
COc1cc(C2C(C#N)=C(N)Oc3c2ccc2ccccc32)ccc1OCC(=O)Nc1cccc(C)c1 (configuration not stated) | -78 | – | – | – | – | –
CC(C)C(=O)N1CCN(c2ccccc2NC(=O)c2ccc([N+](=O)[O-])o2)CC1 | – | – | -89 | – | – | ·
CC(=O)O[C@@]12CO[C@@H]1C[C@H](O)[C@@]1(C)C(=O)[C@H](O)C3=C(C)[C@@H](OC(=O)[C@H](O)[C@@H](NC(=O)OC(C)(C)C)c4ccccc4)C[C@@](O)([C@@H](OC(=O)c4ccccc4)[C@H]21)C3(C)C | – | · | · | · | · | ·
O=C(CCS(=O)(=O)c1nc(-c2ccc3c(c2)OCO3)cc(C(F)(F)F)n1)Nc1ccccc1F | – | · | · | · | – | ·
Cn1c2ccccc2c2cc(/C=N/NC(=O)c3cc(O)cc(O)c3)ccc21 | – | – | – | – | – | ·
C=C1NN(Cc2ccccc2)C(=O)N1c1ccc(OC)cc1 | · | – | · | · | · | ·
CC1(C(=O)Nc2nc3ccccc3s2)CC1(Br)Br (configuration not stated) | – | ? | – | – | 20µM | ·
CCCCCCCCN(CCCCCCCC)c1ccc(/C=C/c2ccnc3ccccc23)cc1 | · | – | · | · | · | ·
C=CCSc1nnc(-c2ccc([N+](=O)[O-])cc2)o1 | – | 10µM | – | – | – | –
COc1ccc(NC(=O)c2ccc3c(c2)NC(=O)CS3)cc1S(=O)(=O)Nc1ccc(Br)cc1 | – | – | – | – | – | –
O=C(N/N=C/c1ccc([N+](=O)[O-])s1)c1ccccc1 | – | – | -89.8 | – | – | –
COc1ccc(NS(=O)(=O)c2cc([N+](=O)[O-])ccc2N/N=C/c2c(C)[nH]c3ccccc23)cc1 | – | – | – | – | · | ·
CC(OC(=O)c1ccccc1OCC(=O)Nc1ccc(Br)cc1)C(=O)NC1CCCC1 (configuration not stated) | · | – | · | · | · | ·
CCCCNC(=O)CSc1nc2cc3c(cc2c(=O)n1CCCC(=O)NCCc1ccc(OC)c(OC)c1)OCO3 | -75.9! | – | – | – | – | –
Oc1ccc(Cl)cc1C1C=C(c2ccc3c(c2)OCO3)NC(c2ccc(Br)cc2)N1 (configuration not stated) | · | – | – | · | · | ·
CN(CCO)c1nc(-c2cccs2)nc2ccccc12 | · | – | – | · | · | ·
Cc1cc2c(s1)c1c(n2C)C(=O)N(Cc2ccccc2F)C1 | · | · | · | · | – | ·
SMILES | RXFP1 antagonist | BRCA1 expr up | Giardia killer | IL-2 act | RXFP1 ag | NPSR antag
COC(=O)CN1CC(=O)c2ccccc2S1(=O)=O | · | · | – | · | · | ·
COc1cc2c(NC3CCN(C)CC3)nc(N3CCCN(C)CC3)nc2cc1OCCCC(C)C | · | – | · | · | · | ·
CCc1ccc(NC(=O)c2ccc3c(=O)n4nc(Nc5ccccc5C)sc4nc3c2)cc1 | · | – | · | · | – | ·
C=CCc1ccc(OCC(O)CN2CCCCC2)c(OC)c1 (configuration not stated) | – | – | – | – | – | –
O=C(CSc1ccccc1C(=O)O)c1ccccc1 | – | – | – | – | – | ·
CCOc1ccccc1NC(=O)C(=O)N/N=C/c1ccc([N+](=O)[O-])cc1 | – | – | – | – | – | –
COc1ccc(Oc2cnc3ccccc3n2)cc1 | – | 11.2µM | – | – | ? | ?
c1coc(-c2nc3cc4ccccc4cc3nc2-c2ccco2)c1 | · | – | ? | · | · | ·
CCn1c2ccccc2c2cc(CN3CCN(Cc4cc(OC)ccc4O)CC3)ccc21 | – | – | – | – | – | –
COc1ccc(C(=O)Oc2c(CN3CCOCC3)cc(Cl)c3cccnc23)cc1 | – | – | – | – | – | –
O=C(Cc1ccccc1)Nc1nc2ccccc2s1 | – | 10µM | – | – | – | –
CCN(CC)c1ccc2cc(-c3nc4ccccc4n3C)c(=O)oc2c1 | – | – | – | – | – | ?

Bioassay records from PubChem BioAssay.
